# Measured values: PubChem BioAssay (NCATS)
# A number with no mark means an inactive call. For part of these data: Results with a measured potency or affinity are listed apart. Calls of active or inactive are those of the source. No rule for the calls is given here.
# What was measured:
# [1] = Ebola virus entry assay, green fluorescence channel
# [2] = Ebola virus entry assay, blue channel fluorescence
# [3] = Ebola virus entry assay, green channel fluorescence
# For efficacy in this document: 0% is about no effect.
SMILES,efficacy [1] [%],outcome [2],outcome [3],AC50 [2]
CCCCCCCCCC(=O)O[C@H]1CC[C@H]2[C@@H]3CCC4=CC(=O)CC[C@@H]4[C@H]3CC[C@]12C,27.8,inactive,inactive,–
O=C(O)Cc1ccc(OCCNC[C@H](O)c2ccccc2)cc1,-33.3,inactive,inactive,–
CCC(Cc1c(I)cc(I)c(N)c1I)C(=O)O (stereo unspecified),-15.6,inactive,inactive,–
CC(C)C(=O)Nc1cccc(C(F)(F)F)c1,16.7,inactive,inactive,–
Oc1ccc(Cl)c2cccnc12,-23.9,inactive,inactive,–
N#CC1(c2ccc(F)cc2)CCC(=O)CC1,28.6,inactive,inactive,–
CCCC(CCC)(C(=O)OCC)C(=O)OCC,21,inactive,inactive,–
Nc1nc(N)c(-c2ccccc2)s1,13,inactive,inactive,–
Cc1cccc(C)c1NC(=O)CC12CCCN1CCC2,-14.9,inactive,inactive,–
CN(C)CCN(Cc1ccsc1)c1ccccn1,-18.4,inactive,inactive,–
CC[N+]1(CC)CCC(OC(=O)C(O)(c2ccccc2)c2ccccc2)C1 (stereo unspecified),-22.9,inactive,inactive,–
CCOC(=O)C1=C(C)NC(C)=C(C(=O)OC)C1c1cccc([N+](=O)[O-])c1 (stereo unspecified),20.7,inactive,inactive,–
Cc1cc(O)c2c(O)c3c(O)cccc3cc2c1,34.7,inactive,inactive,–
O=C(O)c1ccccc1C(=O)Nc1ccc(S(=O)(=O)Nc2nccs2)cc1,-12.6,inactive,inactive,–
COC(=O)c1ccc(O)cc1,13.3,inactive,inactive,–
O=C(CCCN1CCC2(CC1)C(=O)NCN2c1ccccc1)c1ccc(F)cc1,-27.3,–,inactive,1780 nM (active)
O=C(O)Cc1cccc(-c2cc(CCCCCCc3ccc(O[C@H]4O[C@H](CO)[C@@H](O)[C@H](O)[C@@H]4O)c(-c4cccc(CC(=O)O)c4)c3)ccc2O[C@H]2O[C@H](CO)[C@@H](O)[C@H](O)[C@@H]2O)c1,-7.69,inactive,inactive,–
O=C(c1ccco1)N1CCNCC1,12.6,inactive,inactive,–
CN1[C@@H]2CC(OC(=O)[C@H](CO)c3ccccc3)C[C@H]1[C@@H]1O[C@@H]12 (stereo partly specified),-18.3,inactive,inactive,–
CC(C)(C(=O)c1cccnc1)c1cccnc1,15.8,inactive,inactive,–
CC[C@H](C)[C@H](N)C(=O)O,-38.6,inactive,inactive,–
CC(=O)Nc1ncc([N+](=O)[O-])s1,20.3,inactive,inactive,–
CCCOc1ccc2c(c1)CC[C@@H]1[C@@H]2CC[C@]2(C)C(OC)CC[C@@H]12 (stereo partly specified),-11.2,inactive,inactive,–
O=C(Nc1ccc(Br)cc1)c1cc(Br)cc(Br)c1O,-20.2,inactive,inactive,–
CN=C(NC#N)NCCSCc1csc(N=C(N)N)n1,-13.8,inactive,inactive,–
C[C@]12CCC(=O)C=C1CC[C@@H]1[C@@H]2CC[C@@]2(C)[C@H]1CC[C@]2(C)O,-23,inactive,inactive,–
CCCCCCCC/C=C/C(=O)O,20.4,inactive,inactive,–
